From PubChem
The list is not random: actives were taken first. Their share in the collection is about 2.4%.
D2 PAM-1: positive allosteric modulators of human D2 dopamine receptor. potentiation, % (concentration not given with the values). 360,000 tested, 0.23% active. DiscoveRx D2 beta-arrestin cells, luminescence, 90 min; 100% = 57 uM dopamine signal. P14416; in the data active = potentiation above about 50%; inconclusive = mostly about 30% to 49%
Target sequence (P14416 whole entry, looked up): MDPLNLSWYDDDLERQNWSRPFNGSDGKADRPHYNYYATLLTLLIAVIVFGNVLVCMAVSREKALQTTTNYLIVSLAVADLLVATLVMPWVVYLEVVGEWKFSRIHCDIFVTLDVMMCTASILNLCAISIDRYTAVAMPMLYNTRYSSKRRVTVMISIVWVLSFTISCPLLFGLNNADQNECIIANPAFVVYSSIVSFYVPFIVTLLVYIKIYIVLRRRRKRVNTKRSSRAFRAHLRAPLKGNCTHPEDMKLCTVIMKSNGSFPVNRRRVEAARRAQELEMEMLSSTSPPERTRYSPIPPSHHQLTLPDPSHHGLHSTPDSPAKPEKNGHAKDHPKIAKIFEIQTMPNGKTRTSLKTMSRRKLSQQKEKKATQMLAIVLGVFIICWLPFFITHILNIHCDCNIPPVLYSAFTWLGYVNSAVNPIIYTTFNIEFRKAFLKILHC
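D2 cells co-treated with compound plus 50 nM dopamine (EC20) for 90 min at 37 deg C to detect potentiation. Beta-arrestin recruitment was read as enzyme-fragment luminescence after 1 h at ambient temperature. Full response was set by 57 uM dopamine.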
D2 ag-1: activates the human D2 dopamine receptor | P14416 | HEK293 T-REx D2 cells, calcium flux agonist mode | activation, % at 2 µM | 340,000 tested, 0.53% active | AID 485358;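 active = activation over 3 SD above normal in the single-dose calcium agonist read, cut at about 30% in these data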
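HEK293 Trex D2 cells, tetracycline-induced, o/n 30 C 5% CO2; no-wash Ca dye, RT 30–90 min; 10-cycle baseline, 23 nl cpd added, kinetic Ca read 180 s; agonist hits = positive Ca response.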
D2 antag: antagonizes the human D2 dopamine receptor; P14416; HEK293 TREx D2 cells, calcium flux, dopamine EC80; inhibition, % at 10 µM; 340,000 tested, 2% active; in the data active = inhibition above about 30%; inactive = below that, where a call was filed
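Compounds are added to dye-loaded, induced HEK293 T-REx cells coupled to calcium release via D2; after a 3 min kinetic read an EC80 dopamine stimulus is given and fluorescence is recorded for 3 more min.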
D2 PAM-2: positive allosteric modulators of human D2 dopamine receptor; AID 485347; HEK293 T-REx D2, calcium flux, EC20 dopamine potentiation; 340,000 tested, 0.34% active; P14416; potentiation, % at 10 µM;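 active = potentiation over 3 SD above the plate norm, cut at about 30% in these data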
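Potentiation of an EC20 dopamine calcium response measured kinetically over 180 s, after a preceding 180 s compound-only read flagging agonists. Cells: inducible Hek293 Trex D2 line, 4000/well, cultured overnight at 30 C before dye loading.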
D2 ag-2: human D2 receptor agonism in beta-arrestin assay. 360,000 tested, 0.084% active. DiscoveRx PathHunter D2 beta-arrestin, luminescence, 90 min; 100% = 57 uM dopamine signal. activation, % (test concentration not listed); in the data active = activation above about 40%; inconclusive = between about 15% and that limit
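DiscoveRx PathHunter D2 beta-arrestin cells (2,100/well) attached overnight, then compound-stimulated 90 min at 37 C in HBSS/10 mM HEPES/0.1% Tween-20 buffer; beta-galactosidase complementation read by luminescence after 1 h at ambient temperature. Dopamine 57 uM final (EC100) as control.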
Large screens that a line does not name were inactive; ! = not active in a repeat.

CN(Cc1ccccc1)C(=O)c1ccc(NC(=O)Cc2ccc(NC(=O)C3CCN(C(=O)C4CCC4)CC3)cc2)cc1	none (no result: D2 PAM-1, D2 ag-1, D2 antag, D2 PAM-2)
O=C(Cc1ccccc1)Nc1ccc2c(c1)C(=O)N(CC1CCCO1)C2=O (stereo not drawn)	none
O=C(CSCc1ccc([N+](=O)[O-])cc1)NN=C1CCCCCC1	D2 PAM-2 35.4
COc1ccccc1N1CCN(C(=O)c2coc(=O)c(Br)c2)CC1	D2 antag 42.8
CNCc1c(OCc2ccc(F)cc2)ccc2ccccc12	D2 antag 74.4
Cc1ccc(OCC(=O)Nc2cccc(OCc3cc(=O)n4ccccc4n3)c2)cc1C	none (no result: D2 PAM-1, D2 antag, D2 ag-2)
C(#CC1CCCCC1)c1ccc2c(c1)COc1c3ccccc3nn1-2	D2 PAM-2 34
C=C1C(=O)C=C2CN(C(=O)c3ccccc3)[C@@](Cc3ccc(F)cc3)(C(=O)OC)[C@@H]12	D2 antag 44
CCCCSc1nnc(-c2c[nH]c3ccccc23)n1C	none
COC(=O)C[C@H]1C[C@H]2c3cc(NC(=O)NC4CCCC4)ccc3O[C@H]2[C@@H](CO)O1	none (no result: D2 ag-1, D2 antag, D2 PAM-2)
CC(=O)NC1=NN(C(C)=O)C(C)(CS(=O)(=O)c2ccc3ccccc3c2)S1 (stereo not drawn)	D2 antag 39
COC(=O)c1cc2n(n1)CCN(Cc1ccc(OC)cc1)C2=O	none
CCOc1ccc(NC(=O)C2CC(=O)NC(=Nc3ccc(Cl)c(Cl)c3)S2)cc1 (stereo not drawn)	none (no result: D2 PAM-1, D2 antag, D2 ag-2)
CCOC(=O)[C@H]1[C@H]2COc3ccc(Br)cc3[C@@H]2N2C(=O)CN(Cc3ccc(Cl)cc3)C(=O)[C@@]12C	none (no result: D2 ag-1, D2 antag, D2 PAM-2)
Cc1ccc(-n2[nH]c(C)c(C=Nc3ccc(S(=O)(=O)Nc4nc(C)cc(C)n4)cc3)c2=O)c(C)c1	none
CCCc1nn2c(=O)cc(COC(=O)c3ccccc3NC(=O)c3cccs3)nc2s1	none (no result: D2 PAM-1, D2 antag, D2 ag-2)
COc1ccc(CCN2C(=O)CC(N3CCN(S(=O)(=O)c4ccccc4)CC3)C2=O)cc1 (stereo not drawn)	D2 PAM-2 31
Cc1cccc(CN2CCN(C(c3ccccc3)c3ccc(Cl)cc3)CC2)c1 (stereo not drawn)	D2 antag 31
COCCNC(=O)CCc1c(C)nc2nc(-c3cc(OC)cc(OC)c3)nn2c1C	none
Cn1c(=O)oc2cc(S(=O)(=O)NCCC(=O)Nc3ccc(F)cc3F)ccc21	none (no result: D2 PAM-1, D2 antag, D2 ag-2)
CCCC(=NCCc1c(C)[nH]c2ccccc12)C1=C(O)CC(c2ccccc2)CC1=O (stereo not drawn)	none
O=C(CCCCCN1C(=O)CCC1=O)Nc1ncn[nH]1	D2 antag 45.4 (no result: D2 PAM-2)
Cc1cccc2sc(NC(=O)Cn3cccc3)nc12	none
O=C(Cn1c2[n+](c3ccc(C(F)(F)F)cc31)CCCCC2)c1cccc([N+](=O)[O-])c1	D2 antag 35
COc1ccc(-c2cc(NC=O)c3ncc(-c4cnn(C)c4)n3c2)cc1	none (no result: D2 ag-1, D2 antag, D2 PAM-2)
N/C(=N\OC(=O)c1ccc(Br)cc1)c1ccncc1	D2 PAM-1 52.0, D2 ag-2 41.6
COc1ccc(C(=O)/C=C/Nc2ccc(S(=O)(=O)Nc3cc(OC)nc(OC)n3)cc2)c(OC)c1	D2 antag 31
Cc1cccc(CSc2nc3ccccc3c(=O)n2C)c1	D2 antag 35
COc1ccc(OC)c(NC(=O)COCc2cc(-c3ccc(F)cc3)on2)c1	none (no result: D2 PAM-1, D2 ag-1, D2 antag, D2 ag-2)
COc1ccc(CCNC(=O)COc2ccc(S(=O)(=O)NC3CCCCC3)cc2Cl)cc1	D2 PAM-2 34
COc1ccccc1-n1cnc2c(c1=O)c1nc3ccccc3nc1n2-c1ccc(C)cc1	D2 PAM-2 33
O=c1[nH]c(/C=C/c2ccccn2)nc2ccccc12	D2 antag 37.1
COCCCN1CC23C=CC(O2)C(C(=O)O)C3C1=O (stereo not drawn)	none
COc1cc(C(=O)NC2CCN(Cc3ccccc3)CC2)cc(Cl)c1OC	D2 antag 89
COc1ccc(CN(C(=O)Nc2cccc(Cl)c2)c2ccccn2)cc1OC	none (no result: D2 PAM-1, D2 antag, D2 ag-2)
O=C(CCN1CCN(c2ccccc2)CC1)c1ccc(Cl)cc1	D2 ag-1 33.1
COCCCN1C(=O)C(CC(=O)NCCN2CCOCC2)CC(C(=O)N(C(C)C)C(C)C)=C1C (stereo not drawn)	none (no result: D2 ag-1, D2 antag, D2 PAM-2)
COc1ccccc1OCCn1c(C(C)Oc2ccccc2)nc2ccccc21 (stereo not drawn)	none (no result: D2 PAM-1, D2 antag, D2 ag-2)
Cc1ccc2oc(C(F)(F)C(F)F)cc(=O)c2c1	none
CN1CCN(c2nc(-c3cccs3)nc3ccccc23)CC1	D2 antag 32.3
CCOC(=O)C1CCN(Cc2cc(C(C)C)c(O)c(C(C)C)c2)CC1	D2 antag 45
N/C(=N\OC(=O)c1cccc([N+](=O)[O-])c1)c1ccccn1	D2 ag-2 inconclusive
COc1ccc(C(CNC(=O)c2cc3c(s2)CCC(C)C3)N2CCCC2)cc1 (stereo not drawn)	D2 antag 72
COc1cccc(NC(=O)CN(C)C(=O)c2cccc(NS(=O)(=O)c3ccc(Br)cc3)c2)c1	none (no result: D2 ag-1, D2 antag, D2 PAM-2)
CCC1(C)NC(=O)N(CC(=O)N2CCC(Cc3ccccc3)CC2)C1=O (stereo not drawn)	none
CCOC(=O)C1CCCN(C(=O)CSc2ccccc2)C1 (stereo not drawn)	none
COc1ccc(Cl)cc1C(=O)O/N=C(\N)c1ccccn1	D2 PAM-1 62.5!, D2 ag-2 inconclusive
O=C(CSc1nnc(-c2ccncc2)n1-c1ccccc1)Nc1ccc(Br)cc1	none (no result: D2 PAM-1, D2 antag, D2 ag-2)
CCNC(=O)C1CCN(c2nnc(C)c3c(C)n(-c4ccc(OC)cc4)nc23)CC1	none (no result: D2 PAM-1, D2 antag, D2 ag-2)
CN(C)CCn1cnc2c(c1=N)C(c1ccccc1)c1ccc3ccccc3c1O2 (stereo not drawn)	D2 antag 61.8
COc1ccc(/C=C2/N=C(SCC(=O)Nc3cc(C)on3)N(c3ccccc3)C2=O)cc1	D2 antag 32
Cc1c(Cl)cccc1NC(=O)N1CCN(C(=O)c2ccco2)CC1	D2 ag-1 31
Cc1cc(C)c2ccc(C)[n+]([O-])c2c1O	D2 antag 37.4
CC(=O)N1c2ccc(S(=O)(=O)N3CCC(C(=O)Nc4cc(C)cc(C)c4)CC3)cc2CC1C (stereo not drawn)	D2 antag 71
Cc1cc(NC(=O)c2cc(-c3ccc(OC(C)C)cc3)nc3ccccc23)no1	D2 PAM-2 30.1
Cc1cc2ccccn2c1C(=O)c1ccc([N+](=O)[O-])o1	D2 antag 36.4
CCNC(=O)c1cnc2c(-c3ccccc3)c(C)nn2c1C	none (no result: D2 PAM-1, D2 antag, D2 ag-2)
Cn1cccc1Cc1nnc(SCC(=O)NC2CCCC2)n1-c1ccc(F)cc1	D2 antag 36.2
CC(=O)OCC#CCSc1nnc(-c2cccc(Br)c2)o1	none (no result: D2 PAM-1, D2 ag-1, D2 antag, D2 ag-2)
Cc1cccc(C)c1NC(=O)CN1C(=O)S/C(=C\c2cccn2C)C1=O	D2 antag 30.1
N/C(Cc1ccc(Cl)cc1)=N\OC(=O)c1cccc2ccccc12	D2 PAM-1 86, D2 ag-2 inconclusive
CN(C)c1ccc(/C=C2\SC(=S)N(Nc3ncc(C(F)(F)F)cc3Cl)C2=O)cc1	D2 ag-1 45
O=Cc1cc(Cl)ccc1OCCN1CCC(Cc2ccccc2)CC1	D2 antag 51
COc1ccc(OCC(=O)NNC(=O)c2cccs2)cc1	none
COc1ccc(/C=N/NC(=O)c2ccc(CN3c4cccc5cccc(c45)S3(=O)=O)cc2)cc1	D2 PAM-2 38
